Assay results as given in the supplement of paper PMC11732987, “Enantioselective OTUD7B fragment discovery through chemoproteomics screening and high-throughput optimisation” (Communications Chemistry, 2025).

What was measured:
Assay in all cases: log2 ratio of Biotin-Ahx-Ub-VS probe labelling (fragment/DMSO); higher = less target engagement (more negative = stronger competition), active = hit call of the paper (q ≤ 0.05, log2 ratio ≤ -1)
Conditions in all cases: compound concentration: 200 uM; treatment time: 3 h
USP34 = USP34 (UniProt Q70CQ2)
Outline: (§1)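 The table lists average log2 ratios of fragment over vehicle, from an unpaired t-test on global-median-normalised Spectronaut label-free quantities. Proteins with ≥2 unique peptides were used. Samples were HEK293T lysate (495 µg) treated in triplicate with fragment at 200 µM or vehicle for 3 h, then with Biotin-Ahx-Ub-VS (0.5 µM final) for 1 h, with labelled DUBs NeutrAvidin-enriched and run by diaPASEF LC-MS/MS.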

USP36 = biological target: T1, USP36 (UniProt Q9P275)
T1 sequence (whole entry): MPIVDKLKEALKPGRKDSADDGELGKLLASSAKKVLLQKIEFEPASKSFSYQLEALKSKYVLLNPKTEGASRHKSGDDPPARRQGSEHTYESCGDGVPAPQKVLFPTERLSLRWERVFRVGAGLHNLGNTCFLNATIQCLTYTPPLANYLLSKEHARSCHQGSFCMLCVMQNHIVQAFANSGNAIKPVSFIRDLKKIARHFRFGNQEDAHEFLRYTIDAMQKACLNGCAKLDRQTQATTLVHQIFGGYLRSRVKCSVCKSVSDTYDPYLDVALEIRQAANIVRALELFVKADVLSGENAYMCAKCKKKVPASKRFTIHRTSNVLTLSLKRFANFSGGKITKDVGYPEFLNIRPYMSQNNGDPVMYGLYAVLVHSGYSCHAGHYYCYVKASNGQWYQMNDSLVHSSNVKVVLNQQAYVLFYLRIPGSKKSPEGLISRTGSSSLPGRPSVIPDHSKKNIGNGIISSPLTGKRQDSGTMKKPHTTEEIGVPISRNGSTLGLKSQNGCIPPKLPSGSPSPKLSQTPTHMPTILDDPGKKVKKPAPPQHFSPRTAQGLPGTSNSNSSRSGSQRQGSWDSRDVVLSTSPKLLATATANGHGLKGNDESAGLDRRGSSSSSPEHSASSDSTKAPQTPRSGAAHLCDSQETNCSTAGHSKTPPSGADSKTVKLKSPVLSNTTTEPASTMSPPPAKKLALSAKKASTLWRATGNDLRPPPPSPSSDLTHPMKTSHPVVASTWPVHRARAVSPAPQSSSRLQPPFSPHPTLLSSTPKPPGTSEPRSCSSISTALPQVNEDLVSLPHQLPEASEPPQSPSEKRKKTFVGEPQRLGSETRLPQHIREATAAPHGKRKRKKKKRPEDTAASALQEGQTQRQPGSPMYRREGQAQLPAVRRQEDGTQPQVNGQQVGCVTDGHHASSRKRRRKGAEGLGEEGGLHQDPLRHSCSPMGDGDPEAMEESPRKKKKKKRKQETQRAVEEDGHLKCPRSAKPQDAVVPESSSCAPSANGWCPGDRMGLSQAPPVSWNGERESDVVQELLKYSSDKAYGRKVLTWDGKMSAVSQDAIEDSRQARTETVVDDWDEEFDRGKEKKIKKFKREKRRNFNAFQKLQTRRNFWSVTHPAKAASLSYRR
Outline: as §1

USP38 = biological target: T2, USP38 (UniProt Q8NB14)
T2 sequence (whole entry): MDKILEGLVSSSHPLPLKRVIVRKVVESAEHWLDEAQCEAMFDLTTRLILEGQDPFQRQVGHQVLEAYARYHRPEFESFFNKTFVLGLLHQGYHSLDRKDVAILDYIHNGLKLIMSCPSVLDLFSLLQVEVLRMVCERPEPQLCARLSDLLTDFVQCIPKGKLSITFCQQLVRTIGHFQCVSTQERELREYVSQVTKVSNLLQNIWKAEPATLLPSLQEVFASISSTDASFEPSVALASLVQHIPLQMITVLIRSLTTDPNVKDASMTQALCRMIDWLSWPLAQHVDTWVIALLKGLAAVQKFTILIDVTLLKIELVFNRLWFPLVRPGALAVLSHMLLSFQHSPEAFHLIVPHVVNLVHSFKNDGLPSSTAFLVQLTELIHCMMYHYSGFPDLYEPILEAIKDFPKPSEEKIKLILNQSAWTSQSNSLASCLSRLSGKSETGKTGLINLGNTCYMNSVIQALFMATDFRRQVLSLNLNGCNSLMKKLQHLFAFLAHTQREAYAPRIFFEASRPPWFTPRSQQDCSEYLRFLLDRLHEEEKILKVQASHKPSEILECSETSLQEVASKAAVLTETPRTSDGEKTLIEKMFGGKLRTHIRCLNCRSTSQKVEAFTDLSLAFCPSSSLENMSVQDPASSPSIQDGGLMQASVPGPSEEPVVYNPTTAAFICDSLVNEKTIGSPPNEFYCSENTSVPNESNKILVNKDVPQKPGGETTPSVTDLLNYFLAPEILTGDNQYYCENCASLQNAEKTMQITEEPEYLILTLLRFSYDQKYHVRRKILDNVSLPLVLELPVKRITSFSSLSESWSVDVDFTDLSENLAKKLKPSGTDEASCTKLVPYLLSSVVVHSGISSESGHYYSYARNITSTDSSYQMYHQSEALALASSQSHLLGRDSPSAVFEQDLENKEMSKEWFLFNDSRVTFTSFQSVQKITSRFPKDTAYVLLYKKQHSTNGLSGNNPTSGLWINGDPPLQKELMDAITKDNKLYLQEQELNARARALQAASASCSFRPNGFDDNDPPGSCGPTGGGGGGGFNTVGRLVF
Outline: as §1

USP39 = biological target: T3, USP39 (UniProt Q53GS9)
T3 sequence (whole entry): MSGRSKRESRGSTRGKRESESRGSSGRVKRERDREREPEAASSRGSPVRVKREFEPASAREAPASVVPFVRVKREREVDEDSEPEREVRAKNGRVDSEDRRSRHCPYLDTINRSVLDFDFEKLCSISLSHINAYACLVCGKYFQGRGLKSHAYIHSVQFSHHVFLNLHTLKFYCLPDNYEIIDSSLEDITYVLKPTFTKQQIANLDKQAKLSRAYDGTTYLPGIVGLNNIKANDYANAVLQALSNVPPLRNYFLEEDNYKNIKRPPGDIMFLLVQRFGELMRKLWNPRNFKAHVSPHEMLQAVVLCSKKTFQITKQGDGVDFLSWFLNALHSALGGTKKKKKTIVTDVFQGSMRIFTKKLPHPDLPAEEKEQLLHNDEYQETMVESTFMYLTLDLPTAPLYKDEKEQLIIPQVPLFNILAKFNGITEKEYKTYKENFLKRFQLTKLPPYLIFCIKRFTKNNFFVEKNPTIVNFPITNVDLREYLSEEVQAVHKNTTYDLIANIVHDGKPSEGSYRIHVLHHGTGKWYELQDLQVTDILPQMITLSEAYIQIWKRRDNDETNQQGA
Outline: as §1

USP4 = biological target: T4, USP4 (UniProt Q13107)
T4 sequence (whole entry): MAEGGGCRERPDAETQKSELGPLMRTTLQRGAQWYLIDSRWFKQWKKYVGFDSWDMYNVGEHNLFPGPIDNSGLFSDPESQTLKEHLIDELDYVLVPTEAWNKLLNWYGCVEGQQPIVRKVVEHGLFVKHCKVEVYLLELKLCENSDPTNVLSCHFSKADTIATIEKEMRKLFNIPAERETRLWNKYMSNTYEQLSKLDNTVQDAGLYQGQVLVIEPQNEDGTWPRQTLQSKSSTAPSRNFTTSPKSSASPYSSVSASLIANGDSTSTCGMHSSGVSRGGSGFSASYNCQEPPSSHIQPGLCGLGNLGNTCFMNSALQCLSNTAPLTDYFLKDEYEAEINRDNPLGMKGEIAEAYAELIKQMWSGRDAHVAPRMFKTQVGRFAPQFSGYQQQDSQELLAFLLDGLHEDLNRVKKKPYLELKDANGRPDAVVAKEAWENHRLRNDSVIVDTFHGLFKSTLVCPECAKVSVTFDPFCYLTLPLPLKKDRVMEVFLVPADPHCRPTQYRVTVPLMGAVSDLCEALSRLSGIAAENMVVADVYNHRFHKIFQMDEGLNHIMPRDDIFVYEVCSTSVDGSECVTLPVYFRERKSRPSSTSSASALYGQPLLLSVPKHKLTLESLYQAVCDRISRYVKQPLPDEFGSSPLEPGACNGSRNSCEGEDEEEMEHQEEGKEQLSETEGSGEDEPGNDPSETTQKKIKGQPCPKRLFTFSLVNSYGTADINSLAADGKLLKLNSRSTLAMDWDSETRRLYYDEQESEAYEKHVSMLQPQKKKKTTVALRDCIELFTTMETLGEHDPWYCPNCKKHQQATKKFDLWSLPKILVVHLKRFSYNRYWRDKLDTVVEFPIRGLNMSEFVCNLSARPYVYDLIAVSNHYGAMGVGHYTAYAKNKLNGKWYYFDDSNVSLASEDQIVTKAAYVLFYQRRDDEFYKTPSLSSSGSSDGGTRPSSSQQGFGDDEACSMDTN
Outline: as §1

Measured: log2 ratio of Biotin-Ahx-Ub-VS probe labelling

USP34, sequence (Q70CQ2 whole entry, the tested form may be a part): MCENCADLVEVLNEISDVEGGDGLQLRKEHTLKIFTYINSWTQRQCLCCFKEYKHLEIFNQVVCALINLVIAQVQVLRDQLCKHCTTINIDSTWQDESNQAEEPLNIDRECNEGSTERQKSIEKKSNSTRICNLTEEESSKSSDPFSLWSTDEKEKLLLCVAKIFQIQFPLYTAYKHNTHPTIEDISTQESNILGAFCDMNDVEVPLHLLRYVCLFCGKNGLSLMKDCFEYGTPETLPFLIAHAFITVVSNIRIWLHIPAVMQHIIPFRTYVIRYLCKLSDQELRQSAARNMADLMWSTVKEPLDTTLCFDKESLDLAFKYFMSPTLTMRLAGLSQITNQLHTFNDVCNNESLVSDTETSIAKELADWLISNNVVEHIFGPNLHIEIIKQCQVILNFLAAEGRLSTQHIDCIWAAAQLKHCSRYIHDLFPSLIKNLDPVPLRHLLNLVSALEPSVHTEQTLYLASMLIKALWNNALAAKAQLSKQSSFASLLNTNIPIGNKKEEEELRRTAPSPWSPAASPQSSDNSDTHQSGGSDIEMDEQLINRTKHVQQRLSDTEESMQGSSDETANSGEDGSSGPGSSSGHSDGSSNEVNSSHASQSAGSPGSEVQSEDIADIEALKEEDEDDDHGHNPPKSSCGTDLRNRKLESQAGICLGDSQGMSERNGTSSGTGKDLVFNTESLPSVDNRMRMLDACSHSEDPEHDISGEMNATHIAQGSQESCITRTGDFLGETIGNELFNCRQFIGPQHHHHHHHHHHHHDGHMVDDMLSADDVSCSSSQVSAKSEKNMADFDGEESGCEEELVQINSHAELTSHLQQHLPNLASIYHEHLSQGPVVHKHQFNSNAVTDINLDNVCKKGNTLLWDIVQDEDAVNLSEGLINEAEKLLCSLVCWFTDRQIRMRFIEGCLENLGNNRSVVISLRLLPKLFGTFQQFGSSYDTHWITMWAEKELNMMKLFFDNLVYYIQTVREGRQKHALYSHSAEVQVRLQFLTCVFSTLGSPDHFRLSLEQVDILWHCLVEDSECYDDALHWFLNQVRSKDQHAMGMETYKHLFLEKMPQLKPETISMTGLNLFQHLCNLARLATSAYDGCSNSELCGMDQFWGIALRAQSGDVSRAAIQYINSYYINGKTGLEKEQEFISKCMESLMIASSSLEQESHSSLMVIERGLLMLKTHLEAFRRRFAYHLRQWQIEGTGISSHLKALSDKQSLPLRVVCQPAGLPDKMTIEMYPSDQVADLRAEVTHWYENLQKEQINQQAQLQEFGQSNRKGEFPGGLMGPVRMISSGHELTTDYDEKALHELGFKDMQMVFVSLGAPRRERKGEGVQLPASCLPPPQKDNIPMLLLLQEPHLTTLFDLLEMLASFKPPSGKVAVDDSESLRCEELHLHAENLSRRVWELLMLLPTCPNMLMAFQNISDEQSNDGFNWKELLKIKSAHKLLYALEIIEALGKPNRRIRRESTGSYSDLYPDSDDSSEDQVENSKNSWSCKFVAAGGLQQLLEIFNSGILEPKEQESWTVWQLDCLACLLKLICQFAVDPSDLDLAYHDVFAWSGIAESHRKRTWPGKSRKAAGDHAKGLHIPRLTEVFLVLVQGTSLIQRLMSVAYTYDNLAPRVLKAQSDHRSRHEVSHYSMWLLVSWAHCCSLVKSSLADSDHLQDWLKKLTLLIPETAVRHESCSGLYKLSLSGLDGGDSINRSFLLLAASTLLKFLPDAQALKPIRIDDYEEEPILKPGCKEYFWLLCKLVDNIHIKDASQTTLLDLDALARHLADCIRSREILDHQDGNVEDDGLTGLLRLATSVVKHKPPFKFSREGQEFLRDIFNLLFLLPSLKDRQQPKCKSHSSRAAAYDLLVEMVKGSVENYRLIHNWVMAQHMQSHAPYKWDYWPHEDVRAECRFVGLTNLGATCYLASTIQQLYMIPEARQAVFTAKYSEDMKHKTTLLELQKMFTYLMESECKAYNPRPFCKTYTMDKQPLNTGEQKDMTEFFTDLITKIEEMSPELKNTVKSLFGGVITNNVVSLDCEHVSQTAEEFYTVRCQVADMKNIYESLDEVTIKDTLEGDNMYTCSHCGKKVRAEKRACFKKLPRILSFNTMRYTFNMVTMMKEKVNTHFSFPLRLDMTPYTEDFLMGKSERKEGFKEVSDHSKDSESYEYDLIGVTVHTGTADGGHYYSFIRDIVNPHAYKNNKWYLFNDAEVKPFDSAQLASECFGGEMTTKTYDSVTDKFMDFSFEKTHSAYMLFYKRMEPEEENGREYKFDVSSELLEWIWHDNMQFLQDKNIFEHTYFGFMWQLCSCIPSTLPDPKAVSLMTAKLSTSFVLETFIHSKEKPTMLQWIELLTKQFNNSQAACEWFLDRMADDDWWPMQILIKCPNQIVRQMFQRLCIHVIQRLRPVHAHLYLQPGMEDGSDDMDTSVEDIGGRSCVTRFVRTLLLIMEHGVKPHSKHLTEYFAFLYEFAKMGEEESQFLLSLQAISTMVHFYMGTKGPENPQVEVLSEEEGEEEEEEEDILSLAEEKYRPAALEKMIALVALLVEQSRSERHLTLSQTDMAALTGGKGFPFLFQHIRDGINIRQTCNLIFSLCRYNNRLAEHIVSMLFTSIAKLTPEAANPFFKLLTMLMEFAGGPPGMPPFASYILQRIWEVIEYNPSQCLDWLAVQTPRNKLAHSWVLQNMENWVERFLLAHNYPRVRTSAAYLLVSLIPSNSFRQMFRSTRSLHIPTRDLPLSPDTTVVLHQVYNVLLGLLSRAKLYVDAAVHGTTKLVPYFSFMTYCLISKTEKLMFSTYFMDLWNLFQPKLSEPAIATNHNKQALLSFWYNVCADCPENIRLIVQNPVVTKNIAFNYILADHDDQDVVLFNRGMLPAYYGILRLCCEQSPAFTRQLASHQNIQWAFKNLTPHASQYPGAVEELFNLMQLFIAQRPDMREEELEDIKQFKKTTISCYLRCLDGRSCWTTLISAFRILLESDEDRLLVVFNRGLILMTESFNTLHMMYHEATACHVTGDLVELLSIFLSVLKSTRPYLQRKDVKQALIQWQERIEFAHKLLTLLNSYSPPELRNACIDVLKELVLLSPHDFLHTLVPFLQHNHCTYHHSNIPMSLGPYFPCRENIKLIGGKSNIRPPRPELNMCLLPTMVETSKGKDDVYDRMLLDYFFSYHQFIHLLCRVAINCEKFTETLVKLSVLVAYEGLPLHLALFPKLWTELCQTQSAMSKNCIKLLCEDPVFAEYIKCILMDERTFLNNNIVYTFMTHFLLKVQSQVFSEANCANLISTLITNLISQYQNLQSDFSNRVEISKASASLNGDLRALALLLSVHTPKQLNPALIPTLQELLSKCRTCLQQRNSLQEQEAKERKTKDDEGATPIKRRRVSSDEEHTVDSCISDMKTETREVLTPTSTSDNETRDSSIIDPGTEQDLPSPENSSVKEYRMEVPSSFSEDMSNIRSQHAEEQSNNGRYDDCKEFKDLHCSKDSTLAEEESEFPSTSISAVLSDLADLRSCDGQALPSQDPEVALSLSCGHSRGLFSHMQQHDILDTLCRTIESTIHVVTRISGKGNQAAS

NC(=O)C1CCCN(C(=O)CCl)C1 (stereo not given)
inactive: USP34 -0.00128 | USP36 0.0237 | USP38 -0.242 | USP39 -0.334 | USP4 -0.0203
